Several values for one entry are separate records, joined by “and”; a condition that tells them apart may be missing. Identical values can stand only once.
Assays:
Assay type in all cases: functional
[1] = biological target: Solute carrier family 2, facilitated glucose transporter member 1 (Homo sapiens) (UniProt P11166); experiment: ST_JUDE_LEISH: Cytotoxicity at 2uM final concentration against transgenic Leishmania Mexicana promastigotes LmGLUT1 that are glucose transport deficient and complemented with the human glucose transporter GLUT1. Activity is measured by DNA content using SYBR green in vitro
[2] = biological target: Hexose transporter 1 (Plasmodium falciparum) (UniProt O97467); experiment: ST_JUDE_LEISH: Cytotoxicity at 2uM final concentration against transgenic Leishmania Mexicana promastigotes LmPfHT that are glucose transport deficient and complemented with the Plasmodium falciparum hexose transporter. Activity is measured by DNA content using SYBR green in vitro
[3] = biological target: Glucose transporter (Leishmania mexicana) (UniProt O61059); experiment: ST_JUDE_LEISH: Cytotoxicity at 2uM final concentration against transgenic Leishmania Mexicana promastigotes LmGT2 that are glucose transport deficient and complemented with the L. Mexicana glucose transporter 2. Activity is measured by DNA content using SYBR green in vitro

Solute carrier family 2, facilitated glucose transporter member 1 (Homo sapiens), sequence (P11166 whole entry): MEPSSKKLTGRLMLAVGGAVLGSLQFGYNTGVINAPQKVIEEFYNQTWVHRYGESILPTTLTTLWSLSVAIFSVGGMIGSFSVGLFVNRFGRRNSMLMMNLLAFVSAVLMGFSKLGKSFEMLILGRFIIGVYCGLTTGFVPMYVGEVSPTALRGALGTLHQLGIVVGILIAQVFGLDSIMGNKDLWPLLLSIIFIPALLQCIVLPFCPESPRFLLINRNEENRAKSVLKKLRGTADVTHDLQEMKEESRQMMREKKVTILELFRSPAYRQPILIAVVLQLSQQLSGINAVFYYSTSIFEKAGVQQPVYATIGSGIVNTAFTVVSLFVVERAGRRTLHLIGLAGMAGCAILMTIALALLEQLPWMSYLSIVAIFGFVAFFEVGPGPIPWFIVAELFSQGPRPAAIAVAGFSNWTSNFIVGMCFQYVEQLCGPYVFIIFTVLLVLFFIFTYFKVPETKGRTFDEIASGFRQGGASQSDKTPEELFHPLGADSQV

Structure (SMILES)	inhibition [1]	inhibition [2]	inhibition [3]
O=C(Nc1ccccc1Cl)NC1CCC(CN2CCC(c3c[nH]c4ccccc34)CC2)CC1 (stereo not drawn)	4.02% and 5.1%	3.83% and 5.22%	-1.83% and 3.04%
O=C(COc1ccc(Cl)cc1)N1CCC(CN2CCC(c3c[nH]c4ccccc34)CC2)CC1	-2.1%	-1.7%	-4.27%
CN1CC=C(c2c[nH]c3ccc(Oc4ccccc4)cc23)CC1	0.93%	6.03%	3.03%
Cc1ccc2c(C3=CCN(CCCCC4(C)C(=O)Nc5c(F)cccc54)CC3)c(C)[nH]c2c1 (stereo not drawn)	2.71%	1.48%	1.63%
O=C(/C=C/c1ccc(Cl)c(Cl)c1)N1CCC(CN2CCC(c3c[nH]c4cc5c(cc34)OCO5)CC2)CC1	5.54%	4.93%	3.71%
O=C(c1ccccc1)C1CC1CN1CC=C(c2c[nH]c3ccccc23)CC1 (stereo not drawn)	2.08%	0.92%	8.35%
CCCCn1c(C)c(C(=O)OCC)c2cc(OC(C)=O)c(Br)cc21	1.92%	1.76%	3.29%
O=C(c1cc(C(=O)NCc2ccc(Cl)cc2)c(=O)n(Cc2ccc(Cl)cc2)c1)c1cc(F)ccc1O	2.53%	1.86%	1.19%
CN(c1cc(NC(=O)c2ccc(F)cc2)ccn1)C1CCN(Cc2ccc(C#N)cc2)CC1	2.42%	2.29%	4.46%
C1=C(c2c[nH]c3ccccc23)CCN(Cc2ccccc2)C1	1.51%	0.32%	-0.23%
CN1CC=C(c2c[nH]c3ccc(Sc4ccccc4)cc23)CC1	1.74%	2.9%	3.42%
O=C(C=Cc1ccccc1C(F)(F)F)NC1CCC(CN2CCC(c3c[nH]c4ccccc34)CC2)CC1 (stereo not drawn)	8.82% and 9.04%	5.1% and 5.78%	5.23% and 4.7%
N#Cc1c(F)cc(N2CCC(NCC[C@H](N)Cc3ccc(F)c(F)c3)CC2)cc1F	2.18%	3.63%	2.33%
CC[C@H]1CN2CC[C@H]1C[C@H]2[C@H](O)c1cc(-c2ccccc2F)nc2ccc(OC)cc12	0.68%	1.58%	0.34%
CCOc1ccc(CN(CCc2ccc3c(c2)OCO3)Cc2cc(OC)ccc2O)cc1	4.49%	4.01%	6.07%
OC1(CNCc2ccccc2)CCN(CCc2c[nH]c3ccc(F)cc23)CC1	4.9%	8.31%	5.83%
CCc1nc(N)nc(N)c1-c1cccc(Cl)c1	2.71%	2.32%	3.02%
C/C=C1\CN2CC[C@H]1C[C@H]2[C@H](O)c1ccnc2ccc(O)cc12	-0.15%	-0.16%	0.93%
CCCc1c(C(=O)NC2CCC(CN3CCC(c4c[nH]c5ccccc45)CC3)CC2)cnn1-c1ccccc1 (stereo not drawn)	3.14%	1.15%	1.83%
Cc1ccc(C[C@@H](C)NC[C@H](O)c2cccc(C(F)(F)F)c2)cc1	3.18%	3.1%	2.92%
O=C(/C=C/c1ccc(Cl)c(Cl)c1)N(Cc1ccccc1)C1CCC(CN2CCC(c3c[nH]c4ccccc34)CC2)CC1 (stereo not drawn)	4.82%	2.84%	4.05%
Cc1ccc(CC(C)(C)NCC(O)c2cccc(C(F)(F)F)c2)cc1 (stereo not drawn)	2.49%	2.91%	3.49%
CC[C@H]1CN2CC[C@@H]1C[C@H]2[C@H](O)c1cc(N2CCC(C)CC2)nc2ccc(OC)cc12	7.8%	9.59%	5.06%
Cn1nc(-c2ccc(S(=O)(=O)N3CCC(CN4CCC(c5c[nH]c6ccccc56)CC4)CC3)s2)cc1C(F)(F)F	0.1%	2.15%	-1.24%

Structure (SMILES)	inhibition [1]	inhibition [2]	inhibition [3]
COc1cccc(/C=C/C(=O)NC2CCC(CN3CCC(c4c[nH]c5ccccc45)CC3)CC2)c1 (stereo not drawn)	2.16% and -1.74%	-0.63% and -2.74%	3.07% and -2.7%
O=C(/C=C/c1ccccc1Cl)NC1CCC(CN2C3CCC2CC(c2c[nH]c4ccccc24)C3)CC1 (stereo not drawn)	2.84%	-0.31%	5.5%
COC(=O)c1sccc1NC(=S)NC1CCC(CN2CCC(c3c[nH]c4ccccc34)CC2)CC1 (stereo not drawn)	4.17% and 2.22%	3.81% and 3.47%	0.42% and 1.38%
CN1CC=C(c2c[nH]c3ccc(-c4ccccc4)cc23)CC1	7.91%	2.99%	5.76%
CCCCCSc1cc(O)c(C(CNC)C(C)C)cc1OC (stereo not drawn)	1.1%	-1.89%	-2.39%
CCCCCCC(CC)c1cc(O)c2c(c1)OC(C)(C)c1ccncc1-2 (stereo not drawn)	3.06%	2.42%	-0.4%
CCCCCCCSc1ccc(CC(C)NCC(O)c2cccc(Cl)c2)cc1 (stereo not drawn)	4.14%	4.49%	4.37%
COc1nc(N)ncc1C(=O)NC1CN2CCC1CC2 (stereo not drawn)	7.43%	6.98%	7.08%
CC[C@H]1CN2CC[C@H]1C[C@H]2[C@H](O)c1cc(-c2ccc(SC)cc2)nc2ccc(OC)cc12	4.44%	4.13%	7.64%
O=C(C=Cc1ccccc1Br)NC1CCC(CN2CCC(c3c[nH]c4ccccc34)CC2)CC1 (stereo not drawn)	9.4% and 3.03%	3.62% and 2.4%	0.32% and 2.12%
O=[N+]([O-])c1ccc(Oc2c(Cl)cc(S(=O)(=O)NC3CCC(CN4CCC(c5c[nH]c6ccccc56)CC4)CC3)cc2Cl)c(Cl)c1 (stereo not drawn)	2.41%	0.39%	-1.14%
COc1ccc(CC(C)NCC(O)c2cccc(C(F)(F)F)c2)cc1 (stereo not drawn)	9.76%	8.74%	8.93%
COCCNCc1cccc(-c2ccc(CN(C(=O)Nc3ccccc3)C3CCN(Cc4ccccc4)CC3)cc2)c1	2.81%	0.8%	2.73%
COC(=O)/C=C/c1ccc(CC(C)NCC(O)c2cccc(C(F)(F)F)c2)cc1 (stereo not drawn)	0.9% and -0.04%	-2.11% and 0.7%	-1.59% and -0.73%
CC(Cc1ccc(SC(C)(C)C)cc1)NCC(O)c1cccc(Cl)c1 (stereo not drawn)	-1.59%	-2.57%	-0.72%
CN(C)c1cccc(NC(=O)N[C@H]2N=C(c3ccccc3)c3ccccc3N(CC(=O)N3CCCC3)C2=O)c1	2.85%	2.62%	2.53%
CC(C)CNCc1ccc(-c2cccc(CN(C(=O)Nc3ccccc3)C3CCN(Cc4ccccc4)CC3)c2)cc1	0.61%	-0.02%	-1.04%
O=C(c1cccs1)N(Cc1cccc(-c2ccc(CNC3CCCC3)cc2)c1)C1CCN(Cc2ccccc2)CC1	10.1%	10%	9.21%
O=C(NC1CCC(CN2CCC(c3c[nH]c4ccccc34)CC2)CC1)c1cc2ccccc2o1 (stereo not drawn)	2.54%	0.9%	-2.2%
CC(C)N(C)C(=O)n1cnc(S(=O)(=O)C2CC3CCC2C3)n1 (stereo not drawn)	2.26%	1.45%	-0.84%
CC(=O)N(Cc1cccc(-c2cccc(CNCc3ccc4c(c3)OCO4)c2)c1)C1CCN(Cc2ccccc2)CC1	6.88%	7.09%	7.83%
CC(Cc1ccc(OCCCCOc2ccccc2)cc1)NCCCN1CCOCC1 (stereo not drawn)	-1.24%	2.33%	-0.25%
CNC(=O)c1ccc2[nH]cc(C3CCN(CC4CCC(NC(=O)/C=C/c5ccc(Cl)c(Cl)c5)CC4)CC3)c2c1 (stereo not drawn)	9.29%	7.99%	4.82%
COC(=O)c1ccc(CC(C)NCC(O)c2cc(Cl)c(N)c(Cl)c2)cc1 (stereo not drawn)	1.96%	2.46%	2.16%

Structure (SMILES)	inhibition [1]	inhibition [2]	inhibition [3]
Cc1[nH]c2ccccc2c1C1=CCN(CCCCCNC(=O)/C=C/c2ccc(Cl)c(Cl)c2)CC1	5.3%	5.72%	5.48%
CC(Cc1ccc(S(=O)(=O)N(C(C)C)C(C)C)cc1)NCC(O)c1cccc(C(F)(F)F)c1 (stereo not drawn)	-0.77%	2.53%	1.68%
O=C(NC1CCN(CC2(c3ccc(Cl)cc3)CCC2)CC1)c1cscn1	1.16%	-2.56%	0.83%
O=C(/C=C/c1cccs1)NC1CCC(CN2CCC(c3c[nH]c4ccccc34)CC2)CC1 (stereo not drawn)	4.14%	5.22%	2.51%
CCC1(C)N=C(N)N=C(N)N1c1ccc(Cl)cc1 (stereo not drawn)	3.87%	-0.9%	2.79%
CC[C@H]1CN2CC[C@@H]1C[C@H]2[C@H](O)c1cc(N2CCC(O)(c3ccccc3)CC2)nc2ccc(OC)cc12	5.33%	4.26%	1.87%
Cc1cc(N)nc2cc(CNCCc3ccccc3Br)ccc12	0.26%	0.02%	-0.67%
CC[C@@]1(O)C(=O)OCc2c1cc1n(c2=O)Cc2c-1nc1cc3c(cc1c2CN1CCOCC1)OCO3	51.3%	76.7%	71.6%
O=C(/C=C/c1ccc(O)cc1)NC1CCC(CN2CCC(c3c[nH]c4ccccc34)CC2)CC1 (stereo not drawn)	-4.73%	-2.63%	-0.07%
C=CC12CCN(CC1)C(C(O)c1ccnc3ccc(OC)cc13)C2 (stereo not drawn)	0.26%	0.03%	-0.85%
CC[C@H]1CN2CCc3cc(OC)c(OC)cc3[C@@H]2C[C@@H]1C[C@H]1NCCc2c1cc(OC)c(O)c2Cl	94.8%	98.3%	89.3%
COc1ccc(C(=O)C2CC2CN2CC=C(c3c[nH]c4cccc(Br)c34)CC2)cc1 (stereo not drawn)	4.26%	2.54%	2.11%
Cn1c(C2CC3CCC(C2)N3CC2CCC(NC(=O)/C=C/c3ccc(Cl)c(Cl)c3)CC2)nc2ccccc21 (stereo not drawn)	4.11%	3.19%	2.69%
COC(=O)c1ccc(CC(C)NCC(O)c2cccc(C(F)(F)F)c2)c(Cl)c1 (stereo not drawn)	2.55%	2.18%	3.39%
COc1ccccc1CNCC(O)c1cc(C(F)(F)F)ccc1C(F)(F)F (stereo not drawn)	0.84%	0.58%	1.6%
CN1C2CCC1c1cc(NC(=O)c3cc(-c4ccc(Cl)cc4)cs3)ccc12 (stereo not drawn)	8.89%	9.62%	8.52%
CC[C@H]1CN2CC[C@@H]1C[C@H]2[C@H](O)c1cc(-c2ccccc2)nc2ccc(O)cc12	5.97%	5.53%	2.83%
CC[C@H]1CN2CC[C@@H]1C[C@H]2[C@H](O)c1cc(N2CCC(CO)CC2)nc2ccc(OC)cc12	1.5%	1.17%	2.66%
CN(C)CCc1c[nH]c2ccc(C(=O)Nc3ccc(-c4ccncc4)cc3)cc12	0.58%	0.83%	0.61%
COc1coc(C(=O)NC2CCN(CC3(c4ccc(Cl)cc4)CCC3)CC2)c1OC	4.7%	4.52%	2.81%
COC(=O)c1ccc(CC(C)NCC(O)c2cccc(C(F)(F)F)c2)c(OC)c1 (stereo not drawn)	6.43%	5.12%	5.25%
O=C(/C=C/c1ccc(Cl)c(Cl)c1)NC1CCC(CN2CCC(c3c[nH]c4ccccc34)C(O)C2)CC1 (stereo not drawn)	5.68%	3.72%	4.19%
Cc1c(C)c2c(c(C)c1O)CC[C@](C)(C(=O)NC1CCC(CN3CCC(c4c[nH]c5ccccc45)CC3)CC1)O2 (stereo partly drawn)	-0.89% and 2.73%	2.05% and 2.37%	-1.4% and -1.2%

— ChEMBL document CHEMBL3433997, “St. Jude Leishmania screening dataset” (2016)
